Assay results published in ChEMBL document CHEMBL4888484, “Replenishing the malaria drug discovery pipeline: Screening and hit evaluation of the MMV Hit Generation Library 1 (HGL1) against asexual blood stage Plasmodium falciparum ,using a nano luciferase reporter read-out” (2022).
Out of some 4,800 compounds screened, about 420 (8.8%) showed an effect of 50% or more. Many of the other results were omitted from the sample, so strong results are more common in it than they were.

Test system: Plasmodium falciparum
Test: Confirmatory screen in NF54 nanoGlo assay, in single point, at 2uM, 72h
Assay type: functional, Erythrocyte
Conditions: timepoint 72 hour

| Compound | % Inhibition [%] |
| --- | --- |
| c1cc(-c2cn3c(COc4ccc5c(c4)OCO5)nnc3s2)ccn1 | 3 |
| CC(=O)Nc1ccc(C)cc1S(=O)(=O)N1CC=C(c2c(C)n(Cc3ccccc3C)c3ccccc23)CC1 | 91 |
| Cc1cc(C)c2ccc3ccccc3c2n1 | -4 |
| CC1CC(N)CCN1C(=O)c1cccc(-c2noc(C3CC3)n2)c1 (stereo not given) | 2 |
| O=C(NC1CC1)c1nc(C(=O)N2CCN(c3ccccn3)CC2)cs1 | -1 |
| Cc1nn(CCc2nnc(-c3ccc4c(c3)OCO4)o2)c(C)c1Cl | -3 |
| Cc1ccccc1C(=O)NCC(=O)NCCc1c[nH]c2ccccc12 | -7 |
| Cc1cnn(Cc2cc(C(=O)N(C)Cc3nc4ccccc4n3C)no2)c1 | -6 |
| O=C(NCCc1nnc[nH]1)C1(Cc2ccccc2)CC2CCC1C2 (stereo not given) | -9 |
| CCCN1C(=O)c2ccccc2N2C(=O)CC[C@@]12C(=O)Nc1ccc(OC)cc1 | 92 |
| CN(Cc1ccc(F)c(F)c1)S(=O)(=O)C[C@H]1CCN(C(=O)OCc2ccccc2)C1 | -10 |
| CC(C)CCNC(=O)c1cnn2c3c(cnc12)CCCC3 | -6 |
| COc1cc(OC)cc(C(=O)Nc2cnc(N3CCCCC3)c(C)c2)c1 | 0 |
| Cc1cc(C(=O)N(CCN(C)C)c2ccccc2)c(C)s1 | -1 |
| CC1(C)OCc2cc(CNc3ccc4oc(=O)[nH]c4c3)ccc2O1 | 93 |
| Cc1cc(N(CCO)C2CC2)nc(C2CC2)n1 | -8 |
| O=C(NC1CCCCC1)c1cc2c(Cl)ccc3c2n1CCO3 | -10 |
| C[C@@]1(C(=O)NCc2ccccc2)Cn2nc(-c3ccccc3)cc2C(=O)N1c1ccc2c(c1)OCCO2 | 58 |
| O=C(CCC(=O)Nc1cccnc1)NCc1ccc2c(c1)OCO2 | -2 |
| Cc1oc2ncn(CCN3CCCC3)c(=O)c2c1C(=O)Nc1ccc(C#N)cc1 | 34 |
| CN(CC(=O)Nc1ncccn1)S(=O)(=O)c1ccc2c(c1)OCCCO2 | -7 |
| CC1(C)NC(=O)CC[C@@H]1NC1CC(c2cccc(F)c2)C1 (stereo not given in full) | 5 |

| Compound | % Inhibition [%] |
| --- | --- |
| CC(C)N(C)CCOC(=O)c1ccccc1Cl | -1 |
| COc1ccc(CC(=O)NCCn2c(C(F)(F)F)nc3ccccc32)cc1 | 42 |
| COc1ccc(CN2CCC(C(=O)NCCCN3CCOCC3)CC2)c(OC)c1 | 4 |
| C[C@H](C#N)CNc1ncc(Br)cn1 | 1 |
| CCc1nc(NS(=O)(=O)c2cc(Cl)sc2Cl)no1 | -4 |
| CC(C(=O)N1N=CCC1(O)C(F)(F)F)n1nc(C(F)(F)F)cc1C1CC1 (stereo not given) | -1 |
| COc1cc(NC(=O)c2ccccc2Cl)cc(S(=O)(=O)c2ccc(Cl)cc2)c1 | -15 |
| Cc1ccc(C)c(S(=O)(=O)NCCNc2ccc(Nc3ccncc3)nn2)c1 | 28 |
| Cc1nccc(NC(=O)C2CCC(F)(F)CC2)c1Cl | -4 |
| Cc1ccc(Cc2nc(N3CCCN(C(=O)CCc4ccccc4)CC3)c3cnn(-c4ccccc4)c3n2)cc1 | 1 |
| C[C@@H]1CN(C[C@@H]2CN(CCOCc3ccccc3)C[C@@H]2CO)C[C@H](C)O1 | -5 |
| C[C@H](NC(=O)c1cc(C2CC2)[nH]n1)c1nccs1 | -11 |
| CCCOc1cc2nc(C(F)(F)F)cc(-c3cccs3)c2cc1OCCC | -4 |
| O=C(c1ccoc1)N1CCC[C@H](C(=O)N2CCN(C(c3ccccc3)c3ccccc3)CC2)C1 | -1 |
| C[C@]1(CCc2ccc(O)cc2)Nc2ccccc2-c2nc(=O)c(-c3ccc(F)cc3)nn21 | 8 |
| CCCCN(CC)CCNC(=O)C1CCN(C2=NS(=O)(=O)C(c3ccc(OC)cc3)=C2C)CC1 | 32 |
| COCCCn1c(NS(=O)(=O)c2ccccc2)c(S(=O)(=O)c2ccc(C)cc2)c2nc3ccccc3nc21 | 61 |
| Clc1ccc(NC2(c3noc([C@@H]4CCCCO4)n3)CCC2)cc1 | 5 |
| Cc1nc2cc(NC(=O)c3cccs3)ccc2o1 | -8 |
| CC[N+](CC)(CC(=O)OC1CC2CCC1(C)C2(C)C)CC(=O)OC1CC2CCC1(C)C2(C)C (stereo not given) | 83 |
| O=C(Nc1ccc(OC(F)F)cc1)c1cc(C2CC2)nc2c1c(C1CC1)nn2-c1ccccc1 | -7 |
| CCOC(=O)c1sc(NC)nc1C(F)(F)F | -19 |

| Compound | % Inhibition [%] |
| --- | --- |
| Cn1c(-c2ccc(Br)cc2)c[n+](CC(=O)c2ccc(Br)cc2)c1N | -8 |
| CCOC(=O)n1c(=O)[nH]c2ccc(Br)cc21 | -10 |
| COc1cc(CNCCN2CCOCC2)ccc1OCc1cccc(C)c1 | -2 |
| Clc1ccc(Cn2cc(CNCCCn3ccnc3)c3ccccc32)c(Cl)c1 | 98 |
| c1ccc(C(c2ccccc2)N2CCN(c3nn4cnnc4c4ccccc34)CC2)cc1 | 65 |
| Cc1ccc(S(=O)(=O)Nc2c(S(=O)(=O)c3ccc(C)cc3)c3nc4ccccc4nc3n2C[C@H]2CCCO2)cc1 | 52 |
| Cc1ccc(CC[C@H]2Nc3ccccc3C(c3ccccc3)(c3ccccc3)O2)o1 | 74 |
| N[C@H]1COc2ccc(Br)cc2C1=O | -3 |
| C=C1C(C)C2C(Cc3c[nH]c4ccccc34)NC(=O)C23C(=O)CC(O)C(O)CC(C)C/C=C/C3C1O (stereo not given) | 44 |
| O=C(C[C@H]1CCN(C(=O)c2ccc(F)cc2)C1)NC1CC1 | -11 |
| CC(c1ccccc1)N1C(=O)c2ccccc2C1c1c[nH]c2ccccc12 (stereo not given) | 23 |
| Cc1cc(S(=O)(=O)NC[C@H]2CCCCN2)sc1C | -9 |
| Cc1cc(C(=O)Nc2cc(C)nn2C)nc(N(C)C)n1 | -1 |
| CNC(=O)N1CCN(c2cc(C)nc(C3CC3)n2)CC1 | -18 |
| CC(C)c1cc(=O)n(Cc2ccccc2Cn2cnc(C(C)C)cc2=O)cn1 | -3 |
| Nc1nc(C2CC(N)C2)cc(N2CCC(Oc3ccccc3Cl)CC2)n1 (stereo not given) | 51 |
| C[C@H]1CCCN(c2nc3ncn(CC(=O)Nc4ccccc4C(F)(F)F)c(=O)c3s2)C1 | -15 |
| CCCN1CCC(NCc2ccc(-c3cccc(Cl)c3Cl)o2)CC1 | 65 |
| CCCCCc1c(C)nc2[nH]n(-c3ccccc3)c(=O)c2c1O | -19 |
| CCOc1cc2c(cc1OC)[C@@H](N)CC2=O | 1 |
| COc1ccc(CNC(=O)Cn2c(=O)n(Cc3cccc(OC)c3)c(=O)c3sccc32)cc1 | 1 |
